The text below walks through data of PubChem BioAssay.

Assay [1] has as its system Wnt5a (protein binding on small-molecule microarray). Kind of assay: Wnt5a binders on small-molecule microarray, primary screen, biophysical, 635/667 nm fluorescence (AID 1142).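 Note: fluorescence read at 667 nm with signal to noise per printed feature.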 As to conditions: 635 nm fluorescence, higher = more signal.
Assay [2] in a line: cell viability in Huh7 cells, primary screen, cytotoxicity control for HCV replication inhibitor project, CellTiter-Glo luminescence, basal, 48 h (AID 1143).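 Note: Huh7 hepatoma cells carrying a hepatitis C replication reporter with no stimulus; test concentration not given here.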 Particulars: Huh7 HCV replicon, higher = more signal, called active from +8 up or from −8 down.
A short description of assay [3]: P. aeruginosa biofilm formation inhibitors, primary screen, PAO1 strain, BacTiter-Glo luminescence, LB-PBS (AID 1144). Particulars: 12 h, higher = more signal.
Assay [4] in a line: CREB reporter modulators without forskolin, primary screen, cell-based, PC12, CRE-LacZ reporter, unstimulated (AID 1145). As to conditions: no forskolin, luminescence, 4.5 h, higher = more signal, called active from +8 up or from −8 down.
Assay [5] is described as follows: CREB reporter modulators under forskolin, primary screen, cell-based, PC12, CRE-LacZ reporter, forskolin-stimulated (AID 1146).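 Note: PC12 cells with 6xCRE LacZ reporter stimulated by forskolin 10 µM; beta-galactosidase reporter signal reflecting CREB driven transcription.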 Particulars: luminescence, 4.5 h, higher = more signal, called active from +8 up or from −8 down.
The target of assay [6] is Streptavidin (Streptomyces avidinii) (UniProt P22629). Kind of assay: streptavidin binders on small-molecule microarray, primary screen, artefact control for SMM compound annotation, biophysical, 635/667 nm fluorescence (AID 1147).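 Note: signal reflects streptavidin binding to arrayed compounds as a control protein.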 As to conditions: streptavidin binding, higher = more signal.
Assay [7] is described as follows: small-molecule binders of probe aInhba, primary screen, biochemical, small-molecule microarray, 635/667 nm fluorescence (AID 1148).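 Note: score merges 667nm spot fluorescence with signal-to-noise for antibody binding to printed compounds.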 Particulars: higher = more signal.
The target in assay [8] is Torsin-1A (Homo sapiens) (UniProt O14656). Briefly: torsin A binders from cell lysate, primary screen, small-molecule microarray, wild-type, 635/667 nm (AID 1149). As to conditions: COS7 hTOR1A-WT lysate, 635 nm fluorescence, higher = more signal.
Assay [9] shares this target. Briefly: small-molecule binders of mutant TOR1A in lysate, primary screen, cell lysate, small-molecule microarray, COS7 lysate, 635/667 nm fluorescence (AID 1150).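 Note: score pools 667 nm emission and signal to noise measuring lysate protein binding.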 As to conditions: COS7 hTOR1A mutant lysate, 635 nm fluorescence, higher = more signal.
Assay [10] concerns Sonic hedgehog protein (Shh). Briefly: small-molecule binders of Shh protein, primary screen, biochemical, small-molecule microarray, 635/667 nm fluorescence (AID 1151).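 Note: Shh protein binding to compounds spotted on small-molecule microarray slides; score combines spot fluorescence intensity with signal-to-noise across triplicate slides.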 As to conditions: small-molecule microarray binding, 635 nm fluorescence; higher = more signal.

Calls of active or inactive are those of the source. Unless noted, the rule behind the calls is not given here.

Streptavidin (Streptomyces avidinii), sequence (P22629 whole entry, looked up): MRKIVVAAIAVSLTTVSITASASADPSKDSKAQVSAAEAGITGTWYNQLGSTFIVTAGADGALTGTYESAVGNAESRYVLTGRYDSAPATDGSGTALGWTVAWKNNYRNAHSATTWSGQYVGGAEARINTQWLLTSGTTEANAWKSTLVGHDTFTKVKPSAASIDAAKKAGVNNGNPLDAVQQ
Torsin-1A (Homo sapiens), sequence (O14656 whole entry, looked up): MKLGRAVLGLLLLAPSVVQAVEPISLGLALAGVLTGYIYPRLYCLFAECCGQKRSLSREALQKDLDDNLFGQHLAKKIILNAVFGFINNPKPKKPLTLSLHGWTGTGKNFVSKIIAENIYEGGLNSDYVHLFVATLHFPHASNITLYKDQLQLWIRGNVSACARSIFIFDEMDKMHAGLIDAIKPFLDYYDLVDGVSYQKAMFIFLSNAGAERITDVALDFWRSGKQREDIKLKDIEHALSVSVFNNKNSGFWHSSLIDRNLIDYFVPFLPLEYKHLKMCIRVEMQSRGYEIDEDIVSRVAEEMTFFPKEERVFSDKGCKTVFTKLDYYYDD

With `COC(=O)[C@@]1(Cc2ccc(F)cc2)[C@H]2c3cc(C(=O)N(C)C)n(Cc4cc(F)c(F)c(F)c4)c3C[C@H]2CN1C(=O)c1ccccc1`, the composite z-score in assay [1] was 0.283; in [6], 1.25; in [7], 1.08; with Torsin-1A (Homo sapiens) [8] it was -0.272; with Torsin-1A (Homo sapiens) [9], 0.193; in [10], -0.176. Also, the z-score in [2] is -3 (inactive); in [3], 0.459 (inactive); in assay [4] it was 1.53 (inactive); in [5], 0.578 (inactive).

Turning to `CN(C)C(=O)[C@@]1(CCS(=O)(=O)c2ccccc2)COC(c2ccc(OCCCO)cc2)=N1`, the composite z-score in [1] was 0.623; in assay [6], 0.0248; in assay [7] it was 0.0589; with Torsin-1A (Homo sapiens) [8], 1.24; in the assay with Torsin-1A (Homo sapiens) [9] it was 2.51; in [10], -0.977. The z-score in assay [2] was -3.66 (inactive); in assay [3] it was -0.26 (inactive); in [4] it was -0.562 (inactive); in assay [5], -0.793 (inactive).

For `C=C(/C(=C/C[C@H](OC(C)=O)c1ccc(CO)o1)c1cc(C(=O)OC)ccc1OC)C(C)C`, the composite z-score in [1] was 0.0267; in assay [6], -0.489; in [7], 0.0051; with Torsin-1A (Homo sapiens) [8], -0.501; in the assay with Torsin-1A (Homo sapiens) [9] it was 0.241; in assay [10], 1.05. For the same compound, the z-score was -3.56 (inactive) in assay [2], 0.263 (inactive) in assay [3], 2.22 (inactive) in assay [4] and 0.769 (inactive) in [5].

As to `COC(=O)[C@@]1(Cc2ccccc2)[C@H]2c3cc(C(=O)N4CCCC4)n(Cc4ccc(S(C)(=O)=O)cc4)c3C[C@H]2CN1C(=O)c1ccccc1`, the composite z-score in assay [1] is -0.0831; in assay [6] it was 2.21; in assay [7], 0.401; in the assay with Torsin-1A (Homo sapiens) [8] it was 0.758; in the assay with Torsin-1A (Homo sapiens) [9], 0.81; in [10] it was -0.344. Moreover, the z-score in assay [2] is -1.22 (inactive); in [3], 0.779 (inactive); in assay [4] it was 0.959 (inactive); in assay [5], 0.266 (inactive).

As for `C=CCC(OC(C)=O)[C@@H]1[C@@H](N(Cc2ccc(-c3cccc(C(F)(F)F)c3)o2)C(=O)c2ccc(C)cc2)c2cc(OCCCO)ccc2N1C(=O)Cc1ccc2ccccc2c1` (stereo not given in full), the composite z-score was -0.125 in assay [1]; -0.269 in assay [6]; -0.024 in assay [7]; -0.563 with Torsin-1A (Homo sapiens) [8]; -0.702 with Torsin-1A (Homo sapiens) [9]; 0.223 in assay [10]. Moreover, the z-score in assay [2] is -0.0329 (inactive); in [3], -0.568 (inactive); in assay [4] it was -1.1 (inactive); in assay [5], -0.0977 (inactive).

With `O=C(c1ccccc1)N1Cc2ccccc2C[C@@]2(COC(c3ccc(OCCCO)cc3)=N2)C1=O`, the composite z-score was found to be 0.406 in assay [1]; 0.298 in assay [6]; 0.167 in assay [7]; 0.655 with Torsin-1A (Homo sapiens) [8]; 0.787 with Torsin-1A (Homo sapiens) [9]; 1.33 in assay [10]. Moreover, the z-score in assay [2] was -1.71 (inactive); in [3] it was -0.0668 (inactive); in assay [4] it was 2.72 (inactive); in assay [5] it was -0.152 (inactive).

With `CC(C)C[C@@H]1NC(=O)[C@@H]2C[C@H](C(=O)O)[C@H](c3cccc(OCCO)c3)N2C1=O`, the composite z-score was 0.64 in [1]; -0.811 in assay [6]; -0.209 in assay [7]; 0.198 with Torsin-1A (Homo sapiens) [8]; 1.09 with Torsin-1A (Homo sapiens) [9]; 0.188 in [10]. In addition, the z-score in assay [2] was -1.07 (inactive); in [3], 0.133 (inactive); in [4] it was 0.826 (inactive); in assay [5], 1.41 (inactive).

Consider `[N-]=[N+]=NCc1ccccc1C[C@]1(C(=O)N2CCCCC2)N=C(c2ccc(OCCCO)cc2)O[C@H]1c1ccccc1N=[N+]=[N-]`, for which the composite z-score in [1] is 0.0151; in [6] it was 1.46; in [7] it was 0.127; in the assay with Torsin-1A (Homo sapiens) [8], 0.333; with Torsin-1A (Homo sapiens) [9], 1.03; in assay [10], -0.27. The z-score was -5.01 (inactive) in [2], -0.799 (inactive) in assay [3], -0.333 (inactive) in [4] and -1.69 (inactive) in assay [5].

As for `CCCC[C@H]1OB(O)C[C@H]2C1=C(COC)Cn1c(=O)n(-c3ccccc3)c(=O)n12`, the composite z-score in assay [1] was 0.0162; in assay [6], -0.333; in assay [7] it was -0.182; with Torsin-1A (Homo sapiens) [8], 0.0681; in the assay with Torsin-1A (Homo sapiens) [9], 0.0861; in [10], 0.948. Besides, the z-score was 0.0344 (inactive) in assay [2], -0.549 (inactive) in assay [3], -0.327 (inactive) in assay [4] and 0.124 (inactive) in assay [5].

Take `Cc1ccc([C@@H]2C[C@@H](Sc3ccccc3)[C@H](C(=O)O)CN2S(=O)(=O)c2ccc(C)cc2)cc1`: the composite z-score in [1] was 0.387; in assay [6] it was 1.39; in assay [7] it was 0.122; with Torsin-1A (Homo sapiens) [8], 0.877; in the assay with Torsin-1A (Homo sapiens) [9], 0.244; in [10], -0.053. Also, the z-score in [2] was -0.758 (inactive); in assay [3] it was -0.606 (inactive); in assay [4], -0.676 (inactive); in assay [5], 0.762 (inactive).

With `COc1cc2c(cc1O)C(c1cccs1)N(C)CC2` (stereo not given), the composite z-score in [1] is -0.289; in assay [6] it was -1.17; in assay [7] it was -0.218; with Torsin-1A (Homo sapiens) [8], -1.19; with Torsin-1A (Homo sapiens) [9], -0.597; in assay [10], -0.44. Further, the z-score in [2] is -0.0812 (inactive); in [3], 0.134 (inactive); in assay [4] it was -0.374 (inactive); in [5] it was -0.0678 (inactive).

As to `CC(C)NC(=O)[C@@]1(c2ccc([N+](=O)[O-])cc2)CC(=O)N(C2CCCCC2)[C@@H]1c1ccc(CO)cc1I`, the composite z-score was -0.0239 in [1]; -0.154 in [6]; 0.0497 in [7]; 0.0498 with Torsin-1A (Homo sapiens) [8]; 0.242 with Torsin-1A (Homo sapiens) [9]; -0.241 in assay [10]. In addition, the z-score was -4.27 (inactive) in [2], 1.11 (inactive) in [3], 1.04 (inactive) in assay [4] and -0.727 (inactive) in assay [5].

In the case of `CC(C)=CCN[C@H](CO)c1ccccc1`, the composite z-score in assay [1] is -0.249; in assay [6], 0.0079; in assay [7], 0.102; in the assay with Torsin-1A (Homo sapiens) [8], -0.801; in the assay with Torsin-1A (Homo sapiens) [9], 0.324; in assay [10], 0.627. Besides, the z-score in [2] is -3.85 (inactive); in [3], -0.0678 (inactive); in assay [4], -1.05 (inactive); in assay [5], 0.0877 (inactive).

As to `O=C1C2C=CC(C(O)c3cccc4ccccc34)N(Nc3ccccc3F)C2C(=O)N1c1ccccc1` (stereo not given), the composite z-score in assay [1] was 0.115; in assay [6], 1.66; in assay [7], 0.103; with Torsin-1A (Homo sapiens) [8], 1.44; with Torsin-1A (Homo sapiens) [9], 0.993; in assay [10], -0.458. Also, the z-score was -0.586 (inactive) in [2], -0.732 (inactive) in [3], -0.62 (inactive) in [4] and 0.276 (inactive) in assay [5].
